Assay results from PubChem BioAssay (NCI).
Compounds without any hit were thinned out: in the full panel of roughly 83,000, 20% have a hit.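 Note: values are percent growth. 100 is the growth of untreated cells, values between 100 and 0 indicate rising inhibition; between -100 and 0 indicates cell death.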 Calls of active or inactive are those of the source. Rule for the calls: active = growth percent below 10; inactive = the rest.

Each compound was assayed on IGROV1 ovarian (assay: NCI-60 one-dose screen, 48 h (100 = growth as untreated, 0 = no growth, -100 = all killed)). Conditions: 10 µM unless noted.

SMILES | growth
O=C(Nc1cccc(F)c1)c1cc(=O)[nH]c2cc(Br)ccc12 | 40.5% (inactive)
COC(=O)[C@]12CCC(C)(C)C[C@H]1C1=CC[C@@H]3[C@@]4(C)C/C(=C/c5cccnc5)C(=O)C(C)(C)[C@@H]4CC[C@@]3(C)[C@]1(C)CC2 | -34.2% [100 µM] (active)
N#C/C(C(=O)c1ccccc1)=C1/C(=O)Nc2ccc(Br)cc21 | 90.9% (inactive)
COc1ccc(-c2cc(-c3ccc(Cl)cc3)nc(NCCCCNc3ccnc4cc(Cl)ccc34)n2)cc1 | 60.8% (inactive)
CCCSc1nc(N)nc2nc[nH]c12 | 80.8% (inactive)
CCN(CC)c1ccc2cc(NC(=O)OCCNC(=O)CCNC(=O)[C@H](CC(C)C)NC(=O)C(C)(C)NC(=O)C(C)(C)NC(=O)[C@H](CC(C)C)NC(=O)CCNC(=O)C(C)(C)NC(=O)[C@H](CC(C)C)NC(=O)CCNC(=O)[C@@](C)(CC)NC(=O)[C@H](C)NC(=O)CCNC(=O)C(C)(C)NC(=O)[C@H](C)NC(=O)[C@@H]3CCCN3C(=O)[C@@](C)(CC)NC(=O)[C@H](Cc3ccccc3)NC(=O)C3CCCN3C(=O)C(C)(C)NC(=O)C3CCCN3C(=O)C(C)(C)NC(C)=O)c(=O)oc2c1 (stereo partly drawn) | -69.3% (active)
C=C(C)[C@@H]1CC[C@]2(C(=O)N3CCN(C)CC3)CC[C@]3(C)[C@H](CC[C@@H]4[C@@]5(C)C/C(=C/c6ccncc6)[C@H](O)C(C)(C)[C@@H]5CC[C@]43C)[C@@H]12 | -23.5% [100 µM] (active)
CC[C@@](C)(NC(=O)[C@H](C)NC(=O)CCNC(=O)C(C)(C)NC(=O)[C@H](C)NC(=O)[C@@H]1CCCN1C(=O)[C@@](C)(CC)NC(=O)[C@H](Cc1ccccc1)NC(=O)C1CCCN1C(=O)C(C)(C)NC(=O)C1CCCN1C(=O)C(C)(C)NC(C)=O)C(=O)NCCC(=O)N[C@@H](CC(C)C)C(=O)NC(C)(C)C(=O)NCCC(=O)N[C@@H](CC(C)C)C(=O)NC(C)(C)C(=O)NC(C)(C)C(=O)N[C@@H](CC(C)C)C(=O)NCCC(=O)NCO (stereo partly drawn) | -71.9% (active)
